Compounds with a hit are over-represented: about 2.4% of the library has one in this group of screens.
D2 PAM-1: D2 dopamine receptor (human) potentiation; P14416; HEK293 T-REx D2, calcium flux, EC20 dopamine potentiation; potentiation, % at 10 µM; 340,000 compounds, 0.34% hits; AID 485347;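 active means potentiation over 3 SD above the plate norm, cut at about 30% in these data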; further: 0% is about no effect
Target sequence (P14416 whole entry, looked up): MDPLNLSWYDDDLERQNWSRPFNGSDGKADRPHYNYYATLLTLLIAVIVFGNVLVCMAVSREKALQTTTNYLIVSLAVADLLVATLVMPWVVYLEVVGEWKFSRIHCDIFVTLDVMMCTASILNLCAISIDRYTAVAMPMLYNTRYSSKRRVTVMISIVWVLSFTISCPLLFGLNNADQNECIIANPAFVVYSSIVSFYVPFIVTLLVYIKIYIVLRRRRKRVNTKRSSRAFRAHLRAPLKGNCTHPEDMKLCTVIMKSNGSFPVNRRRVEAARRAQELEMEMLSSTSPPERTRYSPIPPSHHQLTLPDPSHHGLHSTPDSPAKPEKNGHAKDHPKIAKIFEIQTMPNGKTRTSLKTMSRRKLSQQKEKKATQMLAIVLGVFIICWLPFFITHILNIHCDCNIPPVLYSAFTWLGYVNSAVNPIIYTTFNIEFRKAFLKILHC
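Tetracycline-induced HEK293 T-REx cells force-coupled to calcium signalling expressed D2; compounds were pin-added after a 10 s baseline, read kinetically 180 s, then an EC20 dopamine challenge followed with a further 180 s calcium read.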
D2 PAM-2: human D2 receptor positive allosteric modulation | P14416 | AID 624464 | DiscoveRx D2 beta-arrestin cells, luminescence, 90 min; 100% = 57 uM dopamine signal | 360,000 compounds, 0.23% hits | potentiation, % (concentration not given with the values); in the data active means potentiation above about 50%
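PathHunter beta-arrestin assay in DiscoveRx D2 cells. Compounds were added with an EC20 of dopamine (50 nM final) for 90 min at 37 deg C. Luminescence was read 1 h after detection reagent, with 57 uM dopamine as the EC100 control.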
D2 ag-1: agonists of human D2 dopamine receptor (beta-arrestin). P14416. DiscoveRx PathHunter D2 beta-arrestin, luminescence, 90 min; 100% = 57 uM dopamine signal. activation, % (test concentration not listed). 360,000 compounds, 0.084% hits; in the data active means activation above about 40%
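Agonist mode: compounds alone added to overnight-plated D2 PathHunter cells for 90 min at 37 C, with 57 uM final dopamine (EC100) defining full response. Beta-arrestin recruitment detected by chemiluminescent reagent, read after 1 h at ambient temperature.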
D2 ag-2: agonists of human D2 dopamine receptor; P14416; HEK293 T-REx D2 cells, calcium flux agonist mode; activation, % at 2 µM; 340,000 compounds, 0.53% hits; AID 485358;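 active means activation over 3 SD above normal in the single-dose calcium agonist read, cut at about 30% in these data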; further: 0% is about no effect
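Agonism is scored from calcium flux in a force-coupled, inducible HEK293 cell line expressing D2, read kinetically for 180 s after compound addition against dopamine controls.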
D2 antag: antagonists of human D2 dopamine receptor; inhibition, % at 10 µM; 340,000 compounds, 2% hits; HEK293 TREx D2 cells, calcium flux, dopamine EC80; P14416; in the data active means inhibition above about 30%; inactive means below that, where a call was filed; further: 0% is about no effect
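In this primary screen, negative modulation is detected by tracking calcium flux after an EC80 dopamine challenge in inducible HEK293 T-REx D2 cells preexposed to test compound for 180 s.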
Starred values were filed as active, the others as inactive; ? = inconclusive; . = no result given; ! = not confirmed by another sample.

SMILES	D2 PAM-1	D2 PAM-2	D2 ag-1	D2 ag-2	D2 antag
CCn1c2ccccc2c2cc(CNCc3ccc(OC)cc3OC)ccc21	-28	-3	3	8	35*
COc1ccc(-c2nn(-c3ccccc3)cc2/C=N/NC(=O)c2cccc(S(=O)(=O)Nc3ccccc3Cl)c2)cc1	-17	11	2	1	45*
O=[N+]([O-])c1cccc(-c2ccc(CN3CCCCC3)o2)c1	-27	-19	-8	1	81*
COc1ccc(Br)cc1CNC(=O)c1cnc2sc(N3CCCC3)nn2c1=O	-8	.	.	-1	.
CCOc1ccc(NC(=O)NC(C)c2c(-n3cccc3)sc3c2CCN(CC)C3)cc1 (stereo not drawn)	2	.	.	8	.
CCOC(=O)c1c(NC(=O)c2nc(SC)ncc2Cl)sc(C)c1C	9	.	.	1	.
CN(Cc1cccc(C(F)(F)F)c1)C(=O)C1CCC(=O)N(CC2CCCCC2)C1 (stereo not drawn)	-1	-10	-2	-1	31*
Nc1ncnc2c1ncn2[C@@H]1O[C@H](CNCc2cccc(C#Cc3ccccc3)c2)[C@@H](O)[C@H]1O	.	-1	-1	.	.
COc1cccc(N2CCN(CC(=O)Nc3nnc(-c4ccccc4)s3)CC2)c1	3	0	0	0	-12
Cc1nn(CCCC(=O)NCc2ccccc2)c(=O)c2cc3sccc3n12	-4	.	.	-1	.
Oc1sc(C=Nc2ccc(F)cc2)c2ccccc12	6	?	-1	-1	-9
CN1CCN(C(=O)C2=C[C@H](c3coc4ccccc4c3=O)C[C@H](OCCCCO)O2)CC1	1	-8	-1	0	0
O=C(c1ccc(Cl)c(S(=O)(=O)N2CCCCC2)c1)N1CCCCC1	-5	-13	-4	0	-8
O=C1N(CN2CCC3(CC2)OCCO3)c2ccccc2C12OCCCO2	6	-10	-3	0	4
CC(=O)N1CCN(C(=O)c2ccc(Cl)c(S(=O)(=O)N3CCCCCC3)c2)CC1	7	-6	1	1	32*
O=C(CC1SC(N2CCOCC2)=NC1=O)Nc1ccc(Cl)cc1 (stereo not drawn)	-25	-38	-4	0	58*
OC(CNCC1CCCO1)COc1ccc(OCC(O)CNCC2CCCO2)cc1 (stereo not drawn)	43*	-17	-2	0	-7
N/C(=N\OC(=O)c1ccco1)c1cccc(Br)c1	0	23	6	0	12
CCCN(CCC)C(=O)CSc1ncccc1C(=O)O	-19	-17	0	38*	3
CC(C)Cn1c(SCC(=O)Nc2cc(Cl)c(Cl)cc2Cl)nc(O)cc1=O	-4	-10	0	0	-9
CCOC(=O)c1csc(NC(=O)C(C)(C)C)n1	-6	-5	-6	-1	41*
CC1CC(=O)Nc2ccccc2N1C(=O)COc1cc(Cl)ccc1Cl (stereo not drawn)	-4	-4	2	0	30*
CCOc1ccc2nc(NC(=O)c3nc(SCc4ccccc4C)ncc3Cl)sc2c1	-24	.	.	0	.
COC(=O)c1ccc(CN2CCCC(C(=O)c3cc(F)ccc3OC)C2)cc1 (stereo not drawn)	-22	-3	-1	1	17
CCOc1ccc(NC(=O)CN(C)c2nnnn2-c2ccccc2)cc1OCC	2	-11	-2	1	35*
SMILES	D2 PAM-1	D2 PAM-2	D2 ag-1	D2 ag-2	D2 antag
CCOC(=O)N1CCN(S(=O)(=O)CCNC(=O)c2ccc(F)cc2)CC1	6	-1	-5	.	-8
CCc1ccc(CNC(=O)C2CCCN(c3nnc(C)c4c(C)n(-c5ccc(OC)cc5)nc34)C2)cc1 (stereo not drawn)	-9	.	.	0	.
COc1ccccc1NC(=O)c1nnn(CC(=O)Nc2ccccc2)c1N	3	-2	-1	0	14
O=C(CC1SC(=NCC2CCCO2)NC1=O)Nc1cc([N+](=O)[O-])ccc1Cl (stereo not drawn)	-14	-15	0	2	0
Cc1cc2ncn(/N=C/c3ccc4c(c3)OCO4)c2cc1C	-1	-3	-3	2	89*
Cc1ccccc1-c1noc(-c2ccc(O)cc2)n1	-9	13	3	0	46*
O=C(CSc1nc2ccccc2nc1Cc1ccccc1)N1CCc2ccccc21	10	.	.	-1	.
Cc1ccc(C(=O)NCC(=O)NC23CC4CC(CC(C4)C2)C3)cc1	-8	-9	-5	30*	12
COc1cc(C(=O)NCC(=O)N/N=C/c2ccc(-c3ccc([N+](=O)[O-])cc3)o2)cc(OC)c1OC	-4	4	5	-1	-16
COc1ccc(NC(=O)C2Cc3c(-c4ccc(Cl)cc4)ccnc3O2)cc1OC (stereo not drawn)	.	-14	12	.	.
CCCn1c(SCC(=O)NCc2ccco2)nnc1C(C)C	-7	1	-2	0	47*
Cc1ccc(NC(=O)CN(C)C(=O)COc2cc(F)ccc2[N+](=O)[O-])cc1	-19	-33	-5	-1	62*
CSCCC(NC(=O)c1ccco1)C(=O)N1CCCC(C(F)(F)F)C1 (stereo not drawn)	0	-5	-5	-1	31*
CCOc1ccc(NC(=O)CN(c2ccc(OC)c(OC)c2)S(=O)(=O)c2ccc(C)cc2)cc1	4	-5	-6	1	55*
CCOC(=O)c1c(NC(=O)/C=C/c2ccc(C)cc2)sc2c1CCCC2	-3	.	.	0	.
CCCCCn1c(=O)c(C(=O)OCC)c(O)c2ccccc21	9	15	-2	-1	-2
CCN1CCN(CCC(=O)Nc2ccccc2OC)CC1	1	-16	-2	-1	-5
O=c1oc2ccc3ccccc3c2cc1-c1nnc(Nc2cccc(F)c2)s1	-2	.	.	1	.
Fc1ccc(N2CCN(c3nnnn3-c3ccccc3)CC2)cc1	-17	-11	0	-1	50*
O=S(=O)(Cc1ccccc1)N1CCN(C2Cc3ccccc3C2)CC1	-7	-13	-1	1	30*
C=C1C(=O)C=C[C@]2(C)C[C@@H]3OC(=O)[C@](C)(O)[C@H]3C[C@@H]12	-5	-9	-2	0	37*
O=C(NNc1ccccc1)OCc1ccccc1	.	-19	-5	.	.
CC(=O)Oc1ccccc1N(C(C)=O)S(=O)(=O)c1ccc2ccccc2c1	0	-6	-2	1	-12
O=C(NC1CCCCC1)N1CCc2ccccc2C1	2	-26	-4	0	-3
c1cc(CNc2ccc3c(c2)OCCO3)ccn1	31*	15	0	2	-7
COc1ccc(/C=N/NC(=O)c2ccc(Br)cc2)c(OC)c1	-28	-20	0	1	33*

Screens from PubChem.
